Measurements published in PubChem BioAssay (Tox21).
Records with an inconclusive call do not appear. Activity calls are given as the source filed them. Unless noted, calls come from the whole dose curve; as a rule, active = well fitted curve in the direction sought with a large enough effect in the repeat runs; inconclusive = weak or mixed curves; inactive = no such curve, though single readings can be large; an effect the other way counts as inactive or inconclusive.

Experiments:
[1] = qHTS assay to identify small molecule agonists of the sonic hedgehog signaling (Shh) pathway - cell viability counter screen (AID 1259366); note: nearly all actives have a fitted effect of over 50% in size
How it was run: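 After a 4hr attachment at 37C, NIH/3T3 cells bearing an integrated Gli1-driven luciferase reporter were dosed with compounds. Treatment lasted 24hr, with the final hour including CellTiter-Fluor for a fluorescence viability measurement.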

[2] = qHTS assay to identify small molecule antagonists of the sonic hedgehog signaling (Shh) pathway - cell viability counter screen (AID 1259367); note: nearly all actives have a fitted effect of over 55% in size
How it was run: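 Fluorescence read-out (CellTiter-Fluor, 1 hr at 37C) taken after 23 hr compound treatment of 3T3 Gli1-Luc cells stimulated with conditioned medium. Cells were seeded at 2,000 per well and pre-incubated 4 hr.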

[3] = qHTS assay to identify small molecule agonists of the sonic hedgehog signaling (Shh) pathway (AID 1259368; calls by dose curve;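 note: NIH/3T3-derived 3T3Gli1-Luc cells carrying a stable Gli1-driven firefly luciferase reporter; series mostly up to about 92 µM; nearly all actives have a fitted effect of over 15% in size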)
How it was run: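 Stable NIH/3T3 Gli1-Luc reporter clone; 24 hr cpd exposure after a 4 hr settling period; luminescence endpoint.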

[4] = qHTS assay to identify small molecule antagonists of the sonic hedgehog signaling (Shh) pathway (AID 1259369; calls by dose curve; note: nearly all actives have a fitted effect of over 45% in size)
How it was run: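 Gli1 transcriptional reporter (firefly Luc) in NIH/3T3 background, conditioned-medium activated. 24hr exposure, luminescence endpoint.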

[5] = qHTS assay to identify small molecule agonists of the androgen receptor (AR) signaling pathway in the presence of an antagonist - cell viability counter screen (AID 1259379);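 note: MDA-kb2 human breast cancer cells carrying an MMTV luciferase reporter; series mostly up to about 92 µM; nearly all actives have a fitted effect of over 25% in size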
How it was run: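 Counter screen for cell viability run in parallel with the AR agonist-mode luciferase assay. MDA-kb2 cells were co-treated with nilutamide (3.0uM final) and compounds, then incubated 16 hr at 37C, and CellTiter-Fluor fluorescence was measured.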

[6] = qHTS assay to identify small molecule agonists of the estrogen receptor beta (ER-beta) signaling pathway - cell viability counter screen (AID 1259380); note: nearly all actives have a fitted effect of over 30% in size
How it was run: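 In this qHTS counter screen, HEK293T cells carrying an ER-beta/UAS beta-lactamase reporter, grown in 2% charcoal-stripped FBS, received compound for 16 hr; ATP-based CellTiter-Glo luminescence was then read after 30 min at room temperature.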

[7] = qHTS assay to identify small molecule antagonists of the estrogen receptor beta (ER-beta) signaling pathway - cell viability counter screen (AID 1259382); note: series mostly up to about 92 µM; nearly all actives have a fitted effect of over 55% in size
How it was run: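 HEK293T ER-beta-UAS-bla, 2% charcoal-stripped FBS; compounds + 1nM E2 16 hr 37C; CellTiter-Glo luminescence, 30 min RT.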

[8] = target: Estrogen receptor (Homo sapiens) (UniProt P03372); assay: qHTS assay to identify small molecule agonists of the estrogen receptor alpha (ER-alpha) signaling pathway in the presence of an antagonist (AID 1259383; calls by dose curve; note: top concentration of the series differs between compounds; nearly all actives have a fitted effect of over 15% in size)
Chain of Estrogen receptor (Homo sapiens) (P03372 whole entry, looked up): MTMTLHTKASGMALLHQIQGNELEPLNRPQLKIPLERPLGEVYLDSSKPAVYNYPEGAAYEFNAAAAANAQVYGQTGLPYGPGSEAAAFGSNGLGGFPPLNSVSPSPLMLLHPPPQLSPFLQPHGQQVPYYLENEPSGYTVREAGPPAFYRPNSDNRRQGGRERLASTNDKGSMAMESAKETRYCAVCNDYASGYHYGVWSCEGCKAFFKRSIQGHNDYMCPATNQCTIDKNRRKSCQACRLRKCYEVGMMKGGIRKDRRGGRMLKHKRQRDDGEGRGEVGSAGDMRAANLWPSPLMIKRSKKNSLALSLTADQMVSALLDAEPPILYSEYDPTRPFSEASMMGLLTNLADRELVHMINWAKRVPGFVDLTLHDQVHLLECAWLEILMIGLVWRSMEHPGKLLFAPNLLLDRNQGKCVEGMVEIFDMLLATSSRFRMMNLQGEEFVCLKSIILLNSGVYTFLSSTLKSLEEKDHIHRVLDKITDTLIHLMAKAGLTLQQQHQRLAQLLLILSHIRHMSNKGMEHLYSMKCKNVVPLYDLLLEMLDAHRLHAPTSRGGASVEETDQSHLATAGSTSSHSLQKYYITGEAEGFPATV
How it was run: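 ER-alpha agonism measured under antagonist challenge: 10.0nM ICI-182,780 (final) plus compound, 15 concentrations, 22hr, VM7Luc4E2 ERE-luciferase cells. Read by luminescence.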

[9] = qHTS assay to identify small molecule agonists or antagonists of the thyroid stimulating hormone receptor (TSHR) signaling pathway - wild type cell line counter screen (AID 1259384; calls by dose curve)
How it was run: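 Wild-type Hek293 cells, 800/well, 18 h at 37C, then compound with Ro20-1724 for 30 min RT. cAMP by HTRF (cAMP-d2/anti-cAMP cryptate), 1 h RT, fluorescence read. 15 concentrations, triplicates.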

[10] = target: Thyrotropin receptor (Homo sapiens) (UniProt P16473); assay: qHTS assay to identify small molecule antagonists of the thyroid stimulating hormone receptor (TSHR) signaling pathway (AID 1259385; calls by dose curve; note: nearly all actives have a fitted effect of over 20% in size)
Chain of Thyrotropin receptor (Homo sapiens) (P16473 whole entry, looked up): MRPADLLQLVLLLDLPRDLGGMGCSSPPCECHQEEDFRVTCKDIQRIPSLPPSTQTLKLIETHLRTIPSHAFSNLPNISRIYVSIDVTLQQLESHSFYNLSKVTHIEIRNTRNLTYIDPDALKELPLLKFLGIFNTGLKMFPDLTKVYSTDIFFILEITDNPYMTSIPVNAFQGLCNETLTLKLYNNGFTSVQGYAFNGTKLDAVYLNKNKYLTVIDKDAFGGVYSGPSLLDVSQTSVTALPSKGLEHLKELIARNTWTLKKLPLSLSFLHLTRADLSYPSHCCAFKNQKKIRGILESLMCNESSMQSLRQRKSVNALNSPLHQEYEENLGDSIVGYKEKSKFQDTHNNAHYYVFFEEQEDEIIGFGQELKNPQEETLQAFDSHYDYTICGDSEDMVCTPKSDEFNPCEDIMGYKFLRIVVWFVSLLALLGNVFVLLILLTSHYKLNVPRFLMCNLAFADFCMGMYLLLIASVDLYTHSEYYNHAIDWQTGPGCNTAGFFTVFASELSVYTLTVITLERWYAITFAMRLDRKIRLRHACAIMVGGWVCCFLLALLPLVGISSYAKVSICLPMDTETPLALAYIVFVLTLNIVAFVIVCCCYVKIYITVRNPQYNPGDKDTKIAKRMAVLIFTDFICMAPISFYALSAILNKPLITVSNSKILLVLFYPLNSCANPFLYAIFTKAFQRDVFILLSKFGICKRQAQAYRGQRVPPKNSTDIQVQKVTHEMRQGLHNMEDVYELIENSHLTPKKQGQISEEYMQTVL
How it was run: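 TSHR-HEK293 cells (800/well) plated 18 h, then compounds with Ro20-1724 and TSH at 1.5 ng/mL final, 30 min at room temperature. cAMP quantified by HTRF (cAMP-d2/anti-cAMP-cryptate, 1 h); 15 concentrations in triplicate.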

[11] = target: Progesterone receptor (Homo sapiens) (UniProt P06401); assay: qHTS assay to identify small molecule agonists of the progesterone receptor (PR) signaling pathway (AID 1346784; calls by dose curve; note: nearly all actives have a fitted effect of over 30% in size)
Chain of Progesterone receptor (Homo sapiens) (P06401 whole entry, looked up): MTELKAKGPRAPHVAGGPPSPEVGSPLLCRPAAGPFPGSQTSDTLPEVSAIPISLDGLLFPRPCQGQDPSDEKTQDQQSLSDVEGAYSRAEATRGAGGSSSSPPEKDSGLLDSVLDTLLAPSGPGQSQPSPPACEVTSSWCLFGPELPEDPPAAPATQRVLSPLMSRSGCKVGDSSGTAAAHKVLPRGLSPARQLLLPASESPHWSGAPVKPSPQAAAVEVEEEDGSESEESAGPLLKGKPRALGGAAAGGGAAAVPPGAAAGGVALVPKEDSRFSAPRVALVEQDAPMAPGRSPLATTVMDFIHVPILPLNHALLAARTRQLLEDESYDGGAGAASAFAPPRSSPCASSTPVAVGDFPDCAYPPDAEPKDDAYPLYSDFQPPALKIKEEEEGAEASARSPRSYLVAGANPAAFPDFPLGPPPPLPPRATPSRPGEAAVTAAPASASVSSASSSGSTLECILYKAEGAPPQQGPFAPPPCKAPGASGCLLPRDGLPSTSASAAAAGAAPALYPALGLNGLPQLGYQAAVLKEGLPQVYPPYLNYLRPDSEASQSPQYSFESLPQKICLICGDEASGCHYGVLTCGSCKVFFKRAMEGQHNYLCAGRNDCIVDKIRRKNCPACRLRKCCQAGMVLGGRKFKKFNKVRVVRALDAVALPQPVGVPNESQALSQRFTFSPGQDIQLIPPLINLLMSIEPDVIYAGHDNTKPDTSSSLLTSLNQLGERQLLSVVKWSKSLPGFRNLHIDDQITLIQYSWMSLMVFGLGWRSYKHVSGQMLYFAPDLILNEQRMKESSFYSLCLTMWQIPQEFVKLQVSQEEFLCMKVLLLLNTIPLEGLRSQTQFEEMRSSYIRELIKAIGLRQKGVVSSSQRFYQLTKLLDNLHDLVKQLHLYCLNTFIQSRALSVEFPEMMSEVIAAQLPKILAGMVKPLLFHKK
How it was run: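 Using charcoal-stripped serum (2%) to limit endogenous steroids, PR-UAS-bla HEK 293T cells received compounds for 16 hr at 37C after 6 hr plating; beta-lactamase FRET fluorescence was recorded following 2 hr substrate loading at room temperature.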

[12] = target: Progesterone receptor (Homo sapiens) (UniProt P06401); assay: qHTS assay to identify small molecule antagonists of the progesterone receptor (PR) signaling pathway (AID 1346795; active = well fitted inhibition curve with a large enough effect in the signal ratio in the repeat runs, not every such curve was filed as active; the % refers to the signal ratio)
How it was run: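 Inhibition of R5020-induced (1 nM final) beta-lactamase reporter signal in PR-UAS-bla HEK293T cells was scored by FRET fluorescence after overnight (16 hr) compound treatment.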

[13] = qHTS assay to identify small molecule antagonists of the progesterone receptor (PR) signaling pathway - cell viability counter screen (AID 1346798); note: series mostly up to about 92 µM; nearly all actives have a fitted effect of over 50% in size
How it was run: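 ATP content as viability readout: CellTiter-Glo luminescence, 30 min room temperature, in PR-UAS-bla HEK293T cells after 16 hr compound/R5020 treatment at 37C and 5% CO2.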

[14] = qHTS assay to identify small molecule agonists of the progesterone receptor (PR) signaling pathway - cell viability counter screen (AID 1346799; calls by dose curve; note: nearly all actives have a fitted effect of over 45% in size)
How it was run: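 Cytotoxicity in PR-bla HEK293T cells: 16 h compound, 37C; CellTiter-Glo added post-FRET read; luminescence after 30 min RT.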

[15] = qHTS assay to identify small molecule antagonists of the TGF-beta/Smad signaling pathway - cell viability counter screen (AID 1346824); note: nearly all actives have a fitted effect of over 50% in size
How it was run: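 SBE-bla HEK 293T cells, incubated overnight, then compound plus 0.25 ng/mL TGF-beta1 (stock added) for 5 hr at 37 C. Viability was read in the same wells by CellTiter-Glo luminescence after 30 min at room temperature.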

[16] = qHTS assay to identify small molecule agonists of the TGF-beta/Smad signaling pathway - cell viability counter screen (AID 1346829); note: top concentration of the series differs between compounds; nearly all actives have a fitted effect of over 45% in size
How it was run: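 Compound-treated SBE-bla HEK 293T cells (5 hr, 37 C) were assessed for viability with CellTiter-Glo in parallel with the reporter read.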

[17] = target: Estrogen receptor beta (Homo sapiens) (UniProt Q92731); assay: qHTS assay to identify small molecule agonists of the estrogen receptor beta (ER-beta) signaling pathway (AID 1259377; active = well fitted activation curve with a large enough effect in the signal ratio in the repeat runs, not every such curve was filed as active; the % refers to the signal ratio)
Chain of Estrogen receptor beta (Homo sapiens) (Q92731 whole entry, looked up): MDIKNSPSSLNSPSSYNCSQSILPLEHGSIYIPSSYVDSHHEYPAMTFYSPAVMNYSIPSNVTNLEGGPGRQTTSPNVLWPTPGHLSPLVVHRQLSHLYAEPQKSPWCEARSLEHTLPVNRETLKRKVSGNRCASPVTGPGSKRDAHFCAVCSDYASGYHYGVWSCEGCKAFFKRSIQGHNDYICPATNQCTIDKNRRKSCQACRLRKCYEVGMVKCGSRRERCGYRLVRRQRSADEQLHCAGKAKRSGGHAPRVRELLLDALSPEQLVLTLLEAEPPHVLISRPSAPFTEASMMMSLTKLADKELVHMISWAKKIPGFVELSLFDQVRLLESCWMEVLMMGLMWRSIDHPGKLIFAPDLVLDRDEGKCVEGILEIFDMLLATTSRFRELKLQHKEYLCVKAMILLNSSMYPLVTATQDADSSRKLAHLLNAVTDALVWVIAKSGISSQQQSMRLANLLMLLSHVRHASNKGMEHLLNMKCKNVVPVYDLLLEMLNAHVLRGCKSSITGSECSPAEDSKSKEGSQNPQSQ
How it was run: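 In HEK293T cells bearing a UAS-beta-lactamase reporter under ER-beta control, DMSO-delivered compounds were incubated for 16 hr at 37C. Activity was detected as fluorescence 2 hours after LiveBLAzer B/G FRET substrate addition.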

[18] = qHTS assay to identify small molecule agonists of the estrogen receptor alpha (ER-alpha) signaling pathway in the presence of an antagonist - cell viability counter screen (AID 1259386);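 note: series mostly up to about 92 µM; cells exposed to compounds for 22 h at 37 °C before the viability read; nearly all actives have a fitted effect of over 30% in size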
How it was run: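 Steps: 5-day stripped-FBS culture; seed and incubate 24hr; add ICI-182,780 (10.0nM final); pin 15-point compound titration; incubate 22hr at 37C; add CellTiter-Fluor at 21hr; read fluorescence.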

[19] = target: Estrogen receptor beta (Homo sapiens) (UniProt Q92731); assay: qHTS assay to identify small molecule antagonists of the estrogen receptor beta (ER-beta) signaling pathway (AID 1259378; active = well fitted inhibition curve with a large enough effect in the signal ratio in the repeat runs, not every such curve was filed as active; the % refers to the signal ratio)
How it was run: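 ER-beta-UAS-bla HEK293T cells in 2% charcoal-stripped FBS medium treated with compound plus 1nM final 17-beta-estradiol for 16 hr at 37C. Beta-lactamase reporter read by FRET substrate fluorescence after 2 hours at room temperature.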

[20] = target: Androgen receptor (Homo sapiens) (UniProt P10275); assay: qHTS assay to identify small molecule agonists of the androgen receptor (AR) signaling pathway in the presence of an antagonist (AID 1259381; calls by dose curve; note: nearly all actives have a fitted effect of over 15% in size)
Chain of Androgen receptor (Homo sapiens) (P10275 whole entry, looked up): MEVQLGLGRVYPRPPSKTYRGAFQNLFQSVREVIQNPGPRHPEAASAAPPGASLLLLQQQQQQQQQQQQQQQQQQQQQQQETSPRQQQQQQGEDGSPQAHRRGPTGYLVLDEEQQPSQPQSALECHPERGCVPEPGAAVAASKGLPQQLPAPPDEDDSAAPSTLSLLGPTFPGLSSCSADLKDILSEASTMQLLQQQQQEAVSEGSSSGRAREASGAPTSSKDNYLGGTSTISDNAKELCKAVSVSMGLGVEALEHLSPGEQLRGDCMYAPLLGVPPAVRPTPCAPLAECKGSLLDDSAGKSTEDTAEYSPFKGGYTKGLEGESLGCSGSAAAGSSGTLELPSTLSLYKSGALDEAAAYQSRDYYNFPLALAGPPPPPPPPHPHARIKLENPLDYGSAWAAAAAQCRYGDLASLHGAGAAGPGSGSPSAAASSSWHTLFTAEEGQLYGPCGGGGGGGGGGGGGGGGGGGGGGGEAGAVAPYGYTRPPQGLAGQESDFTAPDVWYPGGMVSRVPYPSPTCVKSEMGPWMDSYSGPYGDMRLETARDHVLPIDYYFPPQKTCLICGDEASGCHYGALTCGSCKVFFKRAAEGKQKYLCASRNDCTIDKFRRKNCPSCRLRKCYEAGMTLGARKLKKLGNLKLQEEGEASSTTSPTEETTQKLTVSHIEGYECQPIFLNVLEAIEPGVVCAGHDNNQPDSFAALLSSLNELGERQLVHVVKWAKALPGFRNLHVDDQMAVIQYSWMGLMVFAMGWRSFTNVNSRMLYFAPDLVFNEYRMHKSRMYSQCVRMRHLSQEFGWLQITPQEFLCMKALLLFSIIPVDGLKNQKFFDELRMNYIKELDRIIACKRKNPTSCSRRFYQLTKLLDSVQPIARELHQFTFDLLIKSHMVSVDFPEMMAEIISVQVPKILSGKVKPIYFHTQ
How it was run: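 AR antagonist background: nilutamide 3.0uM final. Cell line: MDA-kb2, MMTV-driven luciferase, responsive to both AR and GR. Exposure 16hr, 37C, no CO2; ONE-Glo luminescence.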

Measured: Potency

NC(=O)C1(N2CCCCC2)CCN(CCCC(=O)c2ccc(F)cc2)CC1
not listed: [17] | [18] | [19] | [20]
inactive: all other assays above

Cc1ccc2c(c1)c1c3n2CCNC3CCC1 (configuration not stated)
not listed: [6] | [7] | [8] | [13] | [14] | [19] | [20]
inactive: all other assays above

CCC(=O)OCCC(C)CCC=C(C)C (configuration not stated)
not listed: [8] | [17] | [20]
inactive: all other assays above

O=C1NC2NC(=O)NC2N1 (configuration not stated)
not listed: [6] | [8] | [19] | [20]
inactive: all other assays above

CC(=O)N(CC(O)CO)c1c(I)c(C(=O)NCC(O)CO)c(I)c(C(=O)NCC(O)CO)c1I (configuration not stated)
not listed: [9] | [10] | [13] | [17] | [19] | [20]
inactive: all other assays above

FC(F)(F)c1ccc(Cl)cc1Cl
not listed: [8] | [17] | [19] | [20]
inactive: all other assays above

CC(Cl)COP(=O)(OCC(C)Cl)OCC(C)Cl (configuration not stated)
not listed: [5] | [12] | [18] | [19] | [20]
inactive: all other assays above

O=C1OC(=O)c2cc(Oc3ccc4c(c3)C(=O)OC4=O)ccc21
not listed: [5] | [6] | [17] | [19]
inactive: all other assays above

FC(F)(F)/C(=N\OCC1OCCO1)c1ccc(Cl)cc1
not listed: [4] | [20]
inactive: all other assays above

O=C(CN1CCN(Cc2ccc3c(c2)OCO3)CC1)N1c2ccccc2Sc2ccccc21
not listed: [6] | [8] | [17] | [19]
inactive: all other assays above

CN[C@@H]1[C@@H](O)[C@@H](O[C@@H]2[C@H](O)[C@H](O[C@H]3OC(CN)=CC[C@H]3N)[C@@H](N)C[C@H]2N)OCC1(C)O (some centres not stated)
inactive: [1] | [2] | [3] | [4] | [7] | [9] | [10] | [11] | [12] | [14] | [15]

CCCCCCCCCCCCC
not listed: [6] | [17] | [19] | [20]
inactive: all other assays above

O=P(O)(O)OCC(O)CO (configuration not stated)
not listed: [5] | [9] | [10] | [13] | [17] | [19] | [20]
inactive: all other assays above

O=C(O)/C=C/c1ccccc1
not listed: [5] | [17] | [18] | [19] | [20]
inactive: all other assays above
